# Measurements taken from PubChem BioAssay.
# Several values for one entry are separate records, joined by “and”; a condition that tells them apart may be missing. Equal values may be shown once. Records with an inconclusive call do not appear. For some of these results: Measured potencies and affinities stand elsewhere. Activity calls are given as the source filed them.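 Rule for the calls, unless noted: active = compounds whose cell count with miR-34 switched on is under 0.7 times the count with it off; inactive = the rest.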
# Experiments:
# [1] = sensitizers of A549 cells to miR-34 induction, primary screen, imaging, A549 dox-inducible miR-34, nuclei and caspase counts (AID 1347080); conditions: A549 miR-34 inducible, Hoechst nuclei count, 48 h
# [2] = biological target: NAD(+) hydrolase SARM1 (Homo sapiens) (UniProt Q6SZW1); assay: SARM1 TIR NADase inhibitors, cell lysate, NAD-Glo luminescence (AID 1508614;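 active = compound whose remaining NAD level is above about 45 nM, limit read from the data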;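 note: higher remaining NAD means stronger inhibition of SARM1 NADase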); conditions: SAM-TIR HEK293T lysate NADase, at 1 µM, stronger effect = higher value
# Chain of NAD(+) hydrolase SARM1 (Homo sapiens) (Q6SZW1 whole entry, looked up): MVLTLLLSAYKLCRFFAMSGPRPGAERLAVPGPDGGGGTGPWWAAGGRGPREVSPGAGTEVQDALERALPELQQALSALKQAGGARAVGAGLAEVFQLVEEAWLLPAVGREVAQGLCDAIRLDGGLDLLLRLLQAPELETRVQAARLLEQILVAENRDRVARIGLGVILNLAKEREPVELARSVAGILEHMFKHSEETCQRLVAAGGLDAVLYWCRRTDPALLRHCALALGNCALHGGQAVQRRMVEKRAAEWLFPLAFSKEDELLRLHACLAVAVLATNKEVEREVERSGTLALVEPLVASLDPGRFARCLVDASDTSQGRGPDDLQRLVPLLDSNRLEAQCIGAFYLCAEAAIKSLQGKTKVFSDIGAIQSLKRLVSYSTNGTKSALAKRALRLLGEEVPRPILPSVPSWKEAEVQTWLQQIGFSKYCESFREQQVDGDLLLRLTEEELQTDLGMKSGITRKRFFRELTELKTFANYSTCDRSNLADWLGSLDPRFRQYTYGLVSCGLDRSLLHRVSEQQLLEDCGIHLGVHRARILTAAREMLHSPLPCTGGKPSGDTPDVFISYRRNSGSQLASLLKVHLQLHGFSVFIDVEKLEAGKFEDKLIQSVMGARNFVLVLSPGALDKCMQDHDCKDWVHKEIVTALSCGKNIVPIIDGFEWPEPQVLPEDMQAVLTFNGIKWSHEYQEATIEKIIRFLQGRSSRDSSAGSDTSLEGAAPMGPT
# [3] = kinase inhibitors against Plasmodium liver-stage infection, cell-based, known kinase inhibitor set, luminescence, hepatoma host viability (AID 624392; call rule not given here;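 note: infected cells incubated roughly two days before readout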); conditions: Plasmodium liver stage in hepatoma cells, luciferase luminescence, concentration not given here; liver cell % of control: measured here: host liver cell viability; parasite % of control: stronger effect = lower value
# [4] = survival rescue of mitochondrial mutant cells in low glucose, primary screen, MELAS cybrids, Rieske KO mouse fibroblasts, CellTiter-Glo (AID 1508586;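 active = mean z-score across replicates of 1.96 or higher in either the MELAS or the Rieske mutant cell line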;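 note: z relative to plate mean and SD of compound and empty wells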)
# [5] = liver-stage malaria parasite growth inhibition, primary screen, cell-based, HepG2, luciferase luminescence, HepG2 viability (AID 624349; in the data active = parasite load remaining mostly below about 12%, no sharp cut-off; inactive = mostly above about 10%;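 note: 100% = mean of DMSO negative control wells on the same plate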); conditions: P. berghei liver stage in HepG2, luciferase luminescence, concentration not given here; parasite load remaining: stronger effect = lower value; viability: measured here: HepG2 viability without parasites
# [6] = polyglutamine-triggered caspase-3 activation inhibitors, cell-based (AID 1583); conditions: polyglutamine-induced caspase-3 activation, cell assay; stronger effect = higher value;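 tested at 10 µM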
# [7] = suppressors of polyQ aggregation in yeast, 75Q-TubU reporter (AID 1593); conditions: Yeast 75Q polyglutamine aggregation reporter
# [8] = rescue of polyQ-huntingtin neuronal dysfunction in worms, whole organism, C. elegans mechanosensory neurons, N-terminal huntingtin (AID 1599); conditions: touch response, stronger effect = higher value
# [9] = inhibitors of mitochondrial cytochrome c release, biochemical, purified mitochondria (AID 1603); conditions: stronger effect = lower value;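 note: mouse liver mitochondria challenged with calcium chloride; signal normalized to the plate average as 100%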
# [10] = inhibitors of polyQ protein aggregation (AID 1604); conditions: polyglutamine-induced protein aggregation inhibition assay; stronger effect = higher value; tested at 2.5 µM
# [11] = enhancers of glutamate uptake in motor neurons, MN-1 cell line (AID 1612); conditions: MN-1 motor neuron cells, stronger effect = higher value;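 note: tested at 1 µM final; 0% = mean of DMSO vehicle wells on each plate; positive means more glutamate uptake than control and negative means less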
# [12] = reducers of polyQ inclusions in PC12 cells, cell-based, NGF-treated PC12, GFPQ80 (AID 1614); conditions: PC12 NGF-treated GFP-polyQ80 inclusion reduction;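 note: lower means fewer inclusions and 0 means no inclusions at all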
# [13] = suppressors of polyglutamine aggregation in yeast, 75Q-TubH (AID 1616); conditions: S. cerevisiae 75Q-TubH polyglutamine aggregation suppression; stronger effect = higher value
# [14] = hESC survival regulators, cell-based (AID 493140; call rule not given here;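 note: cells exposed to compounds for four days before counting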); conditions: human embryonic stem cell survival screen; stronger effect = higher value
# [15] = biological target: Mitogen-activated protein kinase 7 (Homo sapiens) (UniProt Q13164); assay: ERK5 transactivation activators in reporter cells, primary screen, cell-based, HTS (AID 1508626;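 active = luciferase signal above three times the same-plate solvent-only control wells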;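 note: luciferase driven by Gal4-ERK5 fusion binding five Gal4 sites before minimal TATA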); conditions: HeLa Gal4-ERK5 transactivation, 18 h, at 5 µM, stronger effect = higher value
# Chain of Mitogen-activated protein kinase 7 (Homo sapiens) (Q13164 whole entry, looked up, the tested form may be a part): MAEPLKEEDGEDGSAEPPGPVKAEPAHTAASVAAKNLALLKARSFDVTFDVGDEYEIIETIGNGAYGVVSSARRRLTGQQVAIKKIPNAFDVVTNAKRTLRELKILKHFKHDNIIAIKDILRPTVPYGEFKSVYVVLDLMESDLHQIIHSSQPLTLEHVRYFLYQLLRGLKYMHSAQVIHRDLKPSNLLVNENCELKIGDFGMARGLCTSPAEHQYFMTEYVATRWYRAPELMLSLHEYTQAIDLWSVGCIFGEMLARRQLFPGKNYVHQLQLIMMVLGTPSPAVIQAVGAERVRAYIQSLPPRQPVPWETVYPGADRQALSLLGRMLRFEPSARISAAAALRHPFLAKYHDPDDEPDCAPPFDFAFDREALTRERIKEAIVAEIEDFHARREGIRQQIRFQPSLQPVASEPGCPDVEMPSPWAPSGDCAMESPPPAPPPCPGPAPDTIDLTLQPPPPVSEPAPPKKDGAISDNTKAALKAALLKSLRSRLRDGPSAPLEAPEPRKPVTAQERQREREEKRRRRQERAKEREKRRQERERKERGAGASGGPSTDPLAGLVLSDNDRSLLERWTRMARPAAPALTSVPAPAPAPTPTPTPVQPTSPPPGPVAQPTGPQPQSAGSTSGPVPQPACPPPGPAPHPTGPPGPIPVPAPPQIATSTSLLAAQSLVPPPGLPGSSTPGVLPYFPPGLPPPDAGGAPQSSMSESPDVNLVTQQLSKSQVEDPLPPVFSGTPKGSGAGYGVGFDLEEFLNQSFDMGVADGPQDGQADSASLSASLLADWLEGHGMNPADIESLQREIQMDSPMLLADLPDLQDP
# [16] = biological target: ATP-dependent translocase ABCB1 (Homo sapiens) (UniProt P08183); assay: MDR1 (ABCB1) efflux transporter inhibition, cell-based (AID 377; in the data active = fluorescence slope change above about 50%); conditions: MDR1-expressing cells, fluorescent substrate accumulation slope; stronger effect = higher value; concentration not given here
# Chain of ATP-dependent translocase ABCB1 (Homo sapiens) (P08183 whole entry, looked up): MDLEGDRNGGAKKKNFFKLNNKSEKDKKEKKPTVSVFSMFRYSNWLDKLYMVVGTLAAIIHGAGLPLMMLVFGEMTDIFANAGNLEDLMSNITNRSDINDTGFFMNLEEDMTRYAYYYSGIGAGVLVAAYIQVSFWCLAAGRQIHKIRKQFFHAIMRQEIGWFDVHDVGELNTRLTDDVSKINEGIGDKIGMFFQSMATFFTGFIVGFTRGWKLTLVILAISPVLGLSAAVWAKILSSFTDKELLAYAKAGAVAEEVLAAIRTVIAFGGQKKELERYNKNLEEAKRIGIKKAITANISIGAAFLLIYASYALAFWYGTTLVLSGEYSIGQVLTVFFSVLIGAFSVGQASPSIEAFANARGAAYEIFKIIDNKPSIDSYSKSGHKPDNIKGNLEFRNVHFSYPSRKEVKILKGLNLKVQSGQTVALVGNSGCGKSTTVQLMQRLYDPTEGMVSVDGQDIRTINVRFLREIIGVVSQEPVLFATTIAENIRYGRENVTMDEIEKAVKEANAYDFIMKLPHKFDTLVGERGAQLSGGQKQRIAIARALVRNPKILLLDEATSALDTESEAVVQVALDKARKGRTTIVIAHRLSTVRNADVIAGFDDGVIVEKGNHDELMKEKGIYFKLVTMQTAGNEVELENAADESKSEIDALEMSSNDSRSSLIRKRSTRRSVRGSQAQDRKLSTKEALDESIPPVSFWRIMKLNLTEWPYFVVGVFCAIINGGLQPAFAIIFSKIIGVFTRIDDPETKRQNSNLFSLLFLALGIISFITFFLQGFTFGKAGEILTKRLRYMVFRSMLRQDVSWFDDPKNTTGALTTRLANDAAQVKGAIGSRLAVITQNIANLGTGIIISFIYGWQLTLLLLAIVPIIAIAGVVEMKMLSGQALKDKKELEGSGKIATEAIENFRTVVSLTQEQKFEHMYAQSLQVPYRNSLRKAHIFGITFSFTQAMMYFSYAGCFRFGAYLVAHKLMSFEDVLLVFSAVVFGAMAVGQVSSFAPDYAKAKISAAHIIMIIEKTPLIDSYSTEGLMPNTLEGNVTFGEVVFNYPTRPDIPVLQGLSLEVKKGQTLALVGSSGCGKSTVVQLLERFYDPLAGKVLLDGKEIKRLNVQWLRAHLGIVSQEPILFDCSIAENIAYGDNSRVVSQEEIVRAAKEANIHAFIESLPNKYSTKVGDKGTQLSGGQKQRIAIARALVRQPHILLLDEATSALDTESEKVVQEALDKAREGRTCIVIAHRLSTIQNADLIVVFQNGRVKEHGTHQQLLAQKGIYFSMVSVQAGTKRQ
# [17] = enhancers of SMN2 over SMN1 splicing, cell-based, SMN2/SMN1 luciferase reporters (AID 1598; call rule not given here); conditions: SMN2 vs SMN1 luciferase splicing reporter cells, at 10 µM; SMN1 luciferase ratio: measured here: SMN1 luciferase reporter average; SMN2 luciferase ratio: measured here: SMN2 luciferase reporter average, stronger effect = higher value; SMN2/SMN1 luciferase ratio: stronger effect = higher value
# [18] = viability rescue of complex I mutant cybrids, primary screen, cell-based, galactose medium, ATP luminescence (AID 1645843;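 active = z-score of at least 1.8 in each of two replicates, scored against plate mean and spread of sample wells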;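 note: positive z means more ATP and so rescue of galactose-driven cybrid death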); conditions: complex I mutant cybrid cells, 72 h, stronger effect = higher value
# [19] = stronger effect = lower value, cell number ratio, induced over uninduced
# [20] = measured here: relative caspase fold change +Dox/-Dox
# [21] = measured here: total cells with miR-34 induction, stronger effect = lower value
# [22] = measured here: total cells without miR-34 induction
# [23] = MELAS cybrid survival, CellTiter-Glo 48 h, stronger effect = higher value
# [24] = Rieske KO mouse fibroblast survival, CellTiter-Glo 72 h
smiles,measurement,setting,value
O=C(c1cccnc1)N1CCOCC1,fold change,[1]; [19],0.924 (inactive)
same,fold change,[1]; [20],0.837
same,cell count,[1]; [21],7970
same,cell count,[1]; [22],8630
same,remaining NAD,[2],10 nM (inactive)
CC1CCN(C(=O)CC#N)CC1N(C)c1ncnc2[nH]ccc12 (stereo unspecified),liver cell % of control,[3],104% and 99.8%
same,parasite % of control,[3],80.9% (inactive) and 77.3% (inactive) and 45.5% (inactive)
same,fold change,[1]; [19],0.908 (inactive) and 0.927 (inactive)
same,fold change,[1]; [20],0.692 and 0.73
same,cell count,[1]; [21],9120 and 9790
same,cell count,[1]; [22],10000 and 10600
same,z-score,[4]; [23],-0.285 (inactive) and -0.386 (inactive)
same,z-score,[4]; [24],-0.101 and -0.511
C=CCN1CCCC1CNC(=O)c1cc2[nH]nnc2cc1OC (stereo unspecified),parasite load remaining,[5],92.8% (inactive)
same,viability,[5],100%
same,fold change,[1]; [19],0.836 (inactive) and 0.882 (inactive)
same,fold change,[1]; [20],1.28 and 0.705
same,cell count,[1]; [21],8730 and 8290
same,cell count,[1]; [22],10400 and 9410
same,z-score,[4]; [23],-0.272 (inactive) and -0.0484 (inactive)
same,z-score,[4]; [24],-0.199 and -0.148
COc1ccc(-c2cc(=O)c3c(O)cc(O)cc3o2)cc1,inhibition,[6],-17.1%
same,score,[7],1.2
same,rescue above control,[8],10.4
same,cytochrome c release ratio,[9],0.89
same,inhibition of aggregation,[10],41.2%
same,glutamate uptake change,[11],-9.64%
same,inclusion score,[12],2
same,aggregation suppression score,[13],0.73
same,survival,[14],3.33 (inactive)
same,parasite load remaining,[5],73.8% (inactive) and 91.5% (inactive)
same,viability,[5],92.5% and 92.4%
same,fold change,[1]; [19],0.79 (inactive)
same,fold change,[1]; [20],1.12
same,cell count,[1]; [21],7540
same,cell count,[1]; [22],9550
same,luciferase signal,[15],40 AU (inactive)
CC[C@]12CCCN3CCc4c(n(c5ccccc45)[C@](O)(C(=O)OC)C1)[C@@H]32,fluorescence slope change,[16],15.4% (inactive)
same,inhibition,[6],18.7%
same,score,[7],1.6
same,rescue above control,[8],4.14
same,cytochrome c release ratio,[9],1.05
same,inhibition of aggregation,[10],27%
same,glutamate uptake change,[11],-2.93%
same,inclusion score,[12],2.5
same,aggregation suppression score,[13],1.32
same,parasite load remaining,[5],112% (inactive) and 81.9% (inactive) and 58.4% (inactive)
same,viability,[5],102% and 72.1% and 74.9%
same,fold change,[1]; [19],0.786 (inactive)
same,fold change,[1]; [20],1.26
same,cell count,[1]; [21],7940
same,cell count,[1]; [22],10100
C[C@]1(OC(=O)/C=C/c2ccccc2)C[C@@H](O)[C@]2(O)C=CO[C@@H](O[C@@H]3O[C@H](CO)[C@@H](O)[C@H](O)[C@H]3O)[C@@H]21,parasite load remaining,[5],121% (inactive)
same,viability,[5],74.8%
same,fold change,[1]; [19],0.943 (inactive)
same,fold change,[1]; [20],0.61
same,cell count,[1]; [21],9240
same,cell count,[1]; [22],9800
same,luciferase signal,[15],28 AU (inactive)
CC(=O)O[C@H]1C[C@@]2(C)[C@@H](C[C@@H](O)[C@H]3[C@@]4(C)CC[C@@H](O)[C@@H](C)C4CC[C@@]32C)/C1=C(\CCC=C(C)C)C(=O)O (stereo partly specified),parasite load remaining,[5],147% (inactive)
same,viability,[5],140%
same,fold change,[1]; [19],0.911 (inactive)
same,fold change,[1]; [20],1.1
same,cell count,[1]; [21],8570
same,cell count,[1]; [22],9410
same,z-score,[4]; [23],-3.27 (inactive)
same,z-score,[4]; [24],-2.48
O=C1NC(=O)C(=Cc2cccc(C(F)(F)F)c2)S1,liver cell % of control,[3],81.5% and 80.8% and 97.3%
same,parasite % of control,[3],0.631% (inactive) and 2.17% (inactive) and 7.31% (inactive)
same,fold change,[1]; [19],0.809 (inactive)
same,fold change,[1]; [20],0.469
same,cell count,[1]; [21],7740
same,cell count,[1]; [22],9570
same,z-score,[4]; [23],-0.352 (inactive)
same,z-score,[4]; [24],0.482
CC(C)CCN1c2nc(Nc3cc(F)c(O)c(F)c3)ncc2N(C)C(=O)C1C (stereo unspecified),liver cell % of control,[3],87.7% and 90.4% and 106%
same,parasite % of control,[3],35.4% (inactive) and 66.2% (inactive) and 39.4% (inactive)
same,fold change,[1]; [19],1.05 (inactive)
same,fold change,[1]; [20],0.299
same,cell count,[1]; [21],2560
same,cell count,[1]; [22],2450
same,z-score,[4]; [23],0.0608 (inactive)
same,z-score,[4]; [24],-0.296
CC(=O)O[C@]1(C(C)=O)CC[C@H]2[C@@H]3C=C(C)C4=CC(=O)CC[C@@H]4[C@H]3CC[C@@]21C,parasite load remaining,[5],85.6% (inactive)
same,viability,[5],73.5%
same,fold change,[1]; [19],0.942 (inactive)
same,fold change,[1]; [20],0.745
same,cell count,[1]; [21],8790
same,cell count,[1]; [22],9330
same,z-score,[4]; [23],-0.763 (inactive)
same,z-score,[4]; [24],-0.219
O[N+]1=CC=CCC1=S.On1ccccc1=S.[Zn],score,[7],0.07
same,SMN1 luciferase ratio,[17],0.04
same,SMN2/SMN1 luciferase ratio,[17],1.77 (active)
same,SMN2 luciferase ratio,[17],0.08
same,rescue above control,[8],16
same,cytochrome c release ratio,[9],1.27
same,inhibition of aggregation,[10],0%
same,glutamate uptake change,[11],-74.2%
same,aggregation suppression score,[13],-0.0147
same,parasite load remaining,[5],-0.27% (inactive) and -0.08% (inactive)
same,viability,[5],2.62% and 0%
same,fold change,[1]; [19],0.416 (active)
same,fold change,[1]; [20],2.93
same,cell count,[1]; [21],79
same,cell count,[1]; [22],190
C#C[C@]1(O)CCC2C3C(C)CC4=C(CCC(=O)C4)C3CC[C@@]21C (stereo partly specified),fold change,[1]; [19],0.909 (inactive)
same,fold change,[1]; [20],1.5
same,cell count,[1]; [21],8730
same,cell count,[1]; [22],9600
same,z-score,[18],-0.655 (inactive)
NC[C@H]1O[C@H](OC2[C@@H](N)C[C@@H](N)[C@H](O)[C@H]2O[C@@H]2O[C@H](CO)[C@@H](O)[C@H]2O)[C@H](N)[C@@H](O)[C@@H]1O (stereo partly specified),parasite load remaining,[5],77.5% (inactive)
same,viability,[5],92.8%
same,fold change,[1]; [19],1.02 (inactive)
same,fold change,[1]; [20],0.629
same,cell count,[1]; [21],9070
same,cell count,[1]; [22],8900
same,z-score,[4]; [23],-0.509 (inactive)
same,z-score,[4]; [24],0.171
COc1ccc(-c2ccc3c(N4CCOCC4)nc(N4CC(C)OC(C)C4)nc3n2)cc1CO (stereo unspecified),liver cell % of control,[3],228% and 225% and 144%
same,parasite % of control,[3],168% (inactive) and 180% (inactive) and 510% (inactive)
same,fold change,[1]; [19],1.04 (inactive)
same,fold change,[1]; [20],0.95
same,cell count,[1]; [21],2720
same,cell count,[1]; [22],2620
same,z-score,[4]; [23],3.15 (active)
same,z-score,[4]; [24],-0.466
CN1C2CC[C@H]1CC(OC(=O)C(O)c1ccccc1)C2 (stereo partly specified),score,[7],1.13
same,rescue above control,[8],-4.02
same,glutamate uptake change,[11],-10.2%
same,inclusion score,[12],2
same,aggregation suppression score,[13],1.37
same,fold change,[1]; [19],0.844 (inactive)
same,fold change,[1]; [20],1.44
same,cell count,[1]; [21],10300
same,cell count,[1]; [22],12200
